Bioassay records deposited in PubChem by National Center for Advancing Translational Sciences (NCATS).
ALOX12 inh: blocks human arachidonate 12S-lipoxygenase. P18054. purified 12hLO, xylenol orange hydroperoxide absorbance. Potency, µM (series often up to 108 µM), without a hit: at the top dose activity change, negative = inhibition, hits mostly inhibitors. 580,000 tested, 1.1% active; further: potency means the concentration at half of the fitted maximal effect
Target sequence (P18054 whole entry, looked up): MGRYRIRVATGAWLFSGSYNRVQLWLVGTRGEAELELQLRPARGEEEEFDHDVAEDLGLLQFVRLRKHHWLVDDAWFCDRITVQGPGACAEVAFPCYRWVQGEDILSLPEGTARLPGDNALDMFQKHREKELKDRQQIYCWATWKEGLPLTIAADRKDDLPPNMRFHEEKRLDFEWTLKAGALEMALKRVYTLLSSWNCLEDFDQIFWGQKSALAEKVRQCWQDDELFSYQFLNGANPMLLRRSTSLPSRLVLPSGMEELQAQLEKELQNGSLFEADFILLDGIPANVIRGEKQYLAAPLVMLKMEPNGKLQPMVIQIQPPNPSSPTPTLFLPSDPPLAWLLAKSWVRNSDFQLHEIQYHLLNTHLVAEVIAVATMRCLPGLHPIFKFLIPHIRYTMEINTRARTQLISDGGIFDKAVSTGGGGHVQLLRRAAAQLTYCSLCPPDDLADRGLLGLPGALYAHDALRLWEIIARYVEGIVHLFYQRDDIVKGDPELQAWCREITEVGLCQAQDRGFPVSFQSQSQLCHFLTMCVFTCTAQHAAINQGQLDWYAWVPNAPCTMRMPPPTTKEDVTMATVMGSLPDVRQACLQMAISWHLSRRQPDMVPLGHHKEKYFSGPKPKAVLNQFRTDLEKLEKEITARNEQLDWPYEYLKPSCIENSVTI
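Purified human 12hLO (150 nM final) in 25 mM Hepes, 0.01% Triton X-100, pH 7.0 was preincubated 15 min at room temperature with compound. Then 40 uM arachidonic acid was added, 30 min. Hydroperoxide was read by Fe-XO absorbance ratio 573/405 nm.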
TDP1 cell noCPT: qHTS for Inhibitors of human tyrosyl-DNA phosphodiesterase 1 (TDP1): qHTS in cells in absence of CPT. DT40 Tdp1-/- hTDP1 cells, no CPT, ATP luminescence, 48 h. Potency, µM (series often up to 46.2 µM), for inactives: at the top dose activity change, negative = growth inhibition, hits mostly inhibitors. 420,000 tested, 15% active; further: potency means the concentration at half of the fitted maximal effect; nearly all actives have a fitted effect of over 55% in size
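A cellular qHTS used chicken DT40 cells lacking endogenous Tdp1 but carrying stably transfected human TDP1. Compounds were applied without camptothecin, and cell growth kinetics were judged by ATP-dependent luminescence after ≥48 hr.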
DT40 TDP1 CPT: DT40-hTDP1 cell growth loss with CPT; 420,000 tested, 12% active; AID 686979; Potency, µM (series often up to 46.2 µM), without a hit: top-dose activity change, negative = growth inhibition, most hits filed as inhibitors; chicken DT40 Tdp1-/-;hTDP1 cells + 20 nM CPT, ATP luminescence, 48 h; further: potency means the concentration at half of the fitted maximal effect; nearly all actives have a fitted effect of over 55% in size
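Chicken DT40 Tdp1-/- cells complemented with human TDP1, 400 cells/well, exposed to compounds plus 20 nM camptothecin for at least 48 h at 37 C; viability read as ATP content by CellTiter-Glo luminescence.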
IL-1B inflam inh: inhibitors of inflammasome signaling (IL-1 beta secretion); AID 743279; 360,000 tested, 4.7% active; activity change, % at 57.5 µM; THP-1 LPS/ATP IL-1B secretion, AlphaLISA, 16 h; stronger effect = lower value; in the data active means activity change below about -50%; inconclusive means mostly about -30% to -49%
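THP-1 cells pretreated 1 hr with compounds (up to 57.5 uM final), then stimulated with LPS (250 ng/mL final) plus ATP (1.25 mM final); secreted IL-1B measured by AlphaLISA after 16 hr, decreased signal indicating inhibition.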
HT1080 IDH1KD tx: HT-1080 IDH1 knockdown cell toxicity (counter line); HT-1080 IDH1 knockdown viability, ATP luminescence, 48 h; Potency, µM (highest dose often 46.1 µM), without a hit: at the highest dose activity, negative = toxicity, usual class: cytotoxic; 360,000 tested, 2% active; AID 686971;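 further: potency means the concentration at half of the fitted maximal effect; 0% = DMSO wells and -100% = cell-free medium wells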
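Luminescent ATP read-out (CellTiter-Glo, 10 min at room temperature) after 48 h compound exposure at 37 °C gave viability of IDH1-knockdown HT-1080 cells. Activity was normalised to DMSO and cell-free wells, then fitted as concentration-response curves.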
HT1080-NT tox: kills 2HG-producing HT-1080-NT fibrosarcoma cells. HT-1080-NT fibrosarcoma viability, CellTiter-Glo ATP luminescence, 48 h. Potency, µM (doses to about 46.1 µM), without a hit: at the top dose activity, negative = less viability, actives largely listed as cytotoxic. 360,000 tested, 1.6% active. AID 686970;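 further: NT is the 2HG producing partner of a matched IDH1 knockdown line; potency means the concentration at half of the fitted maximal effect; 0% = DMSO-treated cells and -100% = media-only wells without cells; nearly all actives have a fitted effect of over 55% in size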
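Toxicity toward the 2HG-producing NT line was scored as %Activity, normalised to DMSO and no-cell wells, from CellTiter-Glo luminescence after 48 hours' treatment.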
An asterisk follows results filed as active; [ ] = another dose, or the depositor's remark. The sample as a whole holds a higher share of hits than the screen did. Unless noted, the call rests on the fitted dose curve; in most records, active means well fitted curve in the direction sought with a large enough effect; inconclusive means small, poorly fitted or top-dose-only effect, or another doubt; inactive means no such curve, though single readings can be large; an effect the other way counts as inactive or inconclusive. Unless noted, on the % scale 0 is the no-effect control and ±100 the full control effect.

What do the screens show for `COc1ccc(CCC(=O)NCCS(=O)(=O)N2CCN(c3ccccc3F)CC2)cc1`?
ALOX12 inh: 11.3%; TDP1 cell noCPT: inconclusive; DT40 TDP1 CPT: inconclusive; IL-1B inflam inh: 1.2; HT1080 IDH1KD tx: -6.9%; HT1080-NT tox: 0.9%

What do the screens show for `Cc1ccc(-c2nonc2NC(=O)c2ccccc2)cc1`?
ALOX12 inh: 10.1%

What do the screens show for `CC(=O)NC(C)(c1ccccc1)c1nc(-c2cccc3cccnc23)cs1` (configuration not stated)?
ALOX12 inh: -1.0%; TDP1 cell noCPT: 14.6µM*; DT40 TDP1 CPT: 20.6µM*; IL-1B inflam inh: 0.0; HT1080 IDH1KD tx: 15.9%; HT1080-NT tox: 1.3%

How did Cc1ccc2sc(N(Cc3cccnc3)C(=O)c3ccc(S(=O)(=O)N(C)C)cc3)nc2c1C do in these assays?
ALOX12 inh: 4.1%

Results for NC(=S)Cc1ccc(Cl)cc1Cl ?
ALOX12 inh: -141.4%; TDP1 cell noCPT: 4.8%; DT40 TDP1 CPT: 5.5%; IL-1B inflam inh: -3.3; HT1080 IDH1KD tx: -17.5%; HT1080-NT tox: -2.1%

What do the screens show for `CCCn1c(=N)n(CC(O)c2ccc(C)cc2)c2ccccc21` (configuration not stated)?
ALOX12 inh: 13.3%; TDP1 cell noCPT: 23.1µM*; DT40 TDP1 CPT: inconclusive; IL-1B inflam inh: inconclusive; HT1080 IDH1KD tx: -12.2%; HT1080-NT tox: -11.4%

What do the screens show for `COc1ccc(CCN2C(=O)c3oc4ccc(F)cc4c(=O)c3C2c2ccc(C(C)(C)C)cc2)cc1` (configuration not stated)?
ALOX12 inh: 4.7%; TDP1 cell noCPT: 3.26µM*; DT40 TDP1 CPT: inconclusive

Results for O=c1cc(-c2ccccc2)nc(N2CCN(Cc3ccccc3)CC2)[nH]1 ?
ALOX12 inh: inconclusive; TDP1 cell noCPT: 20.6µM*; DT40 TDP1 CPT: 18.4µM*; IL-1B inflam inh: -4.6; HT1080 IDH1KD tx: -1.0%; HT1080-NT tox: -2.6%

How did O=C(NCCc1ccc(Cl)cc1)C1CCN(S(=O)(=O)c2ccc(Br)s2)CC1 do in these assays?
ALOX12 inh: 1.1%; TDP1 cell noCPT: inconclusive; DT40 TDP1 CPT: -29.3%; IL-1B inflam inh: -2.7; HT1080 IDH1KD tx: -19.8%; HT1080-NT tox: -10.7%

What do the screens show for `CCOc1ccc(N=C/C=C/c2ccccc2)c(O)c1`?
ALOX12 inh: inconclusive; TDP1 cell noCPT: 18.4µM*; DT40 TDP1 CPT: 18.4µM*; IL-1B inflam inh: -5.9; HT1080 IDH1KD tx: 2.8%; HT1080-NT tox: -1.6%

What do the screens show for `CSc1cccc(NC(=O)C2CCN(C(=O)c3ccccc3C)CC2)c1`?
ALOX12 inh: 0.2%; TDP1 cell noCPT: 20.6µM*; DT40 TDP1 CPT: 18.4µM*; IL-1B inflam inh: inconclusive; HT1080 IDH1KD tx: -1.8%; HT1080-NT tox: -23.3%

How did C=CCN1C(c2ccc(Br)cc2)=CS/C1=C(\C#N)c1nnc(N2CCOCC2)n1-c1ccccc1 do in these assays?
ALOX12 inh: 39.8µM*; TDP1 cell noCPT: -94.1%; DT40 TDP1 CPT: inconclusive; IL-1B inflam inh: -73.4*; HT1080 IDH1KD tx: -6.7%; HT1080-NT tox: -5.8%

Results for O=C(NCCc1ccccn1)c1ccnc(-c2nnc3ccc(N4CCOCC4)nn23)c1 ?
ALOX12 inh: 4.6%[176 µM]

Results for C[C@H]1CCCCO[C@H](CN(C)CC2CCCCC2)[C@@H](C)CN([C@@H](C)CO)C(=O)c2cc(NS(=O)(=O)c3ccccc3)ccc2O1 ?
ALOX12 inh: 6.9%; TDP1 cell noCPT: -4.1%; DT40 TDP1 CPT: inconclusive; IL-1B inflam inh: inconclusive; HT1080 IDH1KD tx: inconclusive; HT1080-NT tox: inconclusive

How did CCCn1c(=N)n(CC(O)c2ccco2)c2ccccc21 (configuration not stated) do in these assays?
ALOX12 inh: 0.0%; TDP1 cell noCPT: inconclusive; DT40 TDP1 CPT: inconclusive; IL-1B inflam inh: -20.5; HT1080 IDH1KD tx: -0.1%; HT1080-NT tox: 2.6%

Results for CC(C)NC(=O)OC[C@@H]1CSCCS(=O)(=O)N1 ?
ALOX12 inh: -0.3%

Results for CCN(CC)C(=S)SC1CCCCN(C(=O)c2ccccc2)C1=O (configuration not stated) ?
ALOX12 inh: -2.5%; TDP1 cell noCPT: -1.7%; DT40 TDP1 CPT: 18.4µM*; IL-1B inflam inh: -3.1; HT1080 IDH1KD tx: 0.9%; HT1080-NT tox: -1.4%

Results for COc1ccc(C2c3c(oc4ccccc4c3=O)C(=O)N2CCCN2CCOCC2)cc1 (configuration not stated) ?
TDP1 cell noCPT: 23.1µM*; DT40 TDP1 CPT: inconclusive; IL-1B inflam inh: 6.7; HT1080 IDH1KD tx: 4.8%; HT1080-NT tox: 2.7%

Results for O=C(CCSc1ccc(Cl)cc1)c1cccs1 ?
ALOX12 inh: 5.2%; TDP1 cell noCPT: 2.31µM*; DT40 TDP1 CPT: 1.84µM*; IL-1B inflam inh: -106.4*; HT1080 IDH1KD tx: inconclusive; HT1080-NT tox: inconclusive

Results for Cc1ccc(CCNC(=O)CCCn2c(=O)c3cccn3c3ccc(F)cc32)cc1 ?
ALOX12 inh: -26.6%; TDP1 cell noCPT: 16.4µM*; DT40 TDP1 CPT: inconclusive

What do the screens show for `Oc1ccc(/C=N\Nc2nncc(-c3ccccc3)n2)cc1`?
ALOX12 inh: 5.9%; TDP1 cell noCPT: inconclusive; DT40 TDP1 CPT: inconclusive; IL-1B inflam inh: inconclusive; HT1080 IDH1KD tx: inconclusive; HT1080-NT tox: inconclusive

What do the screens show for `COc1ccccc1C(=O)N1CCN(C(=O)[C@H](CCc2ccccc2)NC(=O)[C@H]2O[C@@H](n3cnc4c(N)ncnc43)[C@H](O)[C@@H]2O)CC1`?
ALOX12 inh: -1.2%

Results for Cc1ccc(/C=C2/SC(=S)N(CCC(=O)N3CCOCC3)C2=O)cc1 ?
ALOX12 inh: 0.7%; TDP1 cell noCPT: 16.4µM*; DT40 TDP1 CPT: 11.6µM*; IL-1B inflam inh: 0.1; HT1080 IDH1KD tx: 2.7%; HT1080-NT tox: 0.0%
